Inconclusive results are not listed. Where a call stands in place of a potency, no number is given. Active and inactive are the calls of the source. Calls come from the whole dose curve; as a rule, active = well fitted inhibition curve with a large enough effect; inconclusive = small, poorly fitted or top-dose-only effect; inactive = no such curve, though single readings can be large or run the other way.
Potency is the fitted concentration of half-maximal effect.

This assay is described as follows: Acumen qHTS Assay for Inhibitors of the mTORC1 Signaling Pathway in WT MEF Cells: Hit Validation. Note: nearly all actives have a fitted effect of over 60% in size. The note with it: Acumen imaging; series mostly up to 37.3 µM. Summed up:
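Read-out is immunofluorescent phospho-rpS6 (Ser235/236) normalised to PI-stained cell number, reported as % active cells using a 7.5 nM rapamycin threshold. Cells: WT or Tsc2-/-, p53-/- MEFs, compound-exposed 24 h at 37C; PI count also tracks viability.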
In general terms: Quantitative high-throughput screening tests each substance at several concentrations.
With `CC(CNC(=O)c1ccc(Nc2nc3ccccc3n3nnnc23)cc1)c1ccccc1` (stereo not given), the Potency entry was “inactive”.
The entry for `Cc1ccc(S(=O)(=O)c2nnn3c2nc(NC2CCCCC2)c2sccc23)cc1C` is “inactive”; for `CCCCS(=O)(=O)c1nc(-c2ccc(Br)cc2)cc(-c2ccccc2)c1C#N` it is 5.21 µM (active); for `COc1cc(Cl)c(C)cc1NC(=O)C1CCN(c2nc3ccccc3n3cccc23)CC1` it is “inactive”.
The entry for `COc1cc(C(=O)n2nc(C)c(Sc3ccc(Cl)cc3)c2C)cc(OC)c1OC` is “inactive”.
The figure for `O=C(CCOc1ccccc1)N(Cc1cccnc1)c1nc2c(F)cccc2s1` is 13.1 µM (active).
Consider `COc1ccc(Cl)cc1NC(=O)CCCS(=O)(=O)c1nc(-c2ccc(OC)c(OC)c2)cc(C(F)(F)F)n1`, for which the Potency was 3.69 µM (active).
To `CCOc1ccccc1NC(=O)CN1C(=O)C(=O)c2ccccc21` belongs “inactive”; to `CCN(c1ccccc1)S(=O)(=O)c1ccc(NC(=O)c2nc(S(C)(=O)=O)ncc2Cl)cc1`, 1.04 µM (active).
The entry for `CCc1ccccc1NC(=O)CSc1nc2c(oc3ccccc32)c(=O)n1-c1ccccc1F` is “inactive”.
To `CCOc1ccc(CC(=O)NC2CC(=O)N(c3ccc4c(c3)OCCO4)C2)cc1` (stereo not given) belongs “inactive”.
Take `CCOC(=O)C1CCN(C(=O)CSc2c3c(nc4ccc(Cl)cc24)CCCC3)CC1`: the Potency entry was “inactive”.
To `O=S(=O)(NCC(c1ccco1)S(=O)(=O)c1cccs1)c1ccc(Cl)cc1` (stereo not given) belongs “inactive”.
Regarding `COc1cccc(-c2cc(C(=O)Nc3cnn(Cc4ccc(Cl)cc4Cl)c3)no2)c1`, the Potency entry was “inactive”.
The figure for `Cc1cccc(C2C=C(c3ccc(C)c(C)c3)Nc3nnnn32)c1` (stereo not given) is 1.47 µM (active).

The record behind these values is PubChem BioAssay AID651789 (National Center for Advancing Translational Sciences (NCATS), 2012).
